PubChem BioAssay (NCATS)
Records with an inconclusive call do not appear. Calls of active or inactive are those of the source. Unless noted, calls follow the shape of the dose curve; as a rule, active = well fitted curve in either direction with a large enough effect (not every such curve was filed as active); inconclusive = small, poorly fitted or top-dose-only effect, or another doubt; inactive = flat fitted curve, though single readings scatter.

Columns and labels:
[1] = biological target: Lysosomal acid glucosylceramidase (Homo sapiens) (UniProt P04062); experiment: Glucocerebrosidase-p2 (AID 348; in the data active = potency below about 10 µM; also: potency is read from the fitted curve at half-maximal effect); settings: purified GBA, blue fluorogenic substrate, 40 min
Chain of Lysosomal acid glucosylceramidase (Homo sapiens) (P04062 whole entry, looked up): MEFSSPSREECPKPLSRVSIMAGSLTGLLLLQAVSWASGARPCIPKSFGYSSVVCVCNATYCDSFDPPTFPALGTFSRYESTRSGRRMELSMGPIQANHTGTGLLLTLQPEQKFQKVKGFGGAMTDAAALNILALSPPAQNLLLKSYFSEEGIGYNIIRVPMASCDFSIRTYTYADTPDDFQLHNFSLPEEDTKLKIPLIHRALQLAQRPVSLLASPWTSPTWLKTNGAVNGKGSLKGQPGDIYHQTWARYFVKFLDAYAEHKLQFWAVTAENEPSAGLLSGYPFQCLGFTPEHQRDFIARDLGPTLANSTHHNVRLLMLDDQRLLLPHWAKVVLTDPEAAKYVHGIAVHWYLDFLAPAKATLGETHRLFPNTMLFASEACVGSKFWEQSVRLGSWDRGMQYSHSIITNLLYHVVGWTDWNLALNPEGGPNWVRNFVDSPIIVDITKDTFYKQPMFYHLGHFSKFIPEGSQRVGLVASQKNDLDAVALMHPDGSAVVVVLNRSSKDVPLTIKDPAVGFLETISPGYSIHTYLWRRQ
In short: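 Normal human glucocerebrosidase (0.2 nM) with blue fluorogenic substrate (80 uM final) in citrate/phosphate pH 5.9 with 10mM sodium taurocholate, 0.01% tween-20; 40 min RT, NaOH/glycine stop; fluorescence Ex 365/Em 440; AC50 from a titration from 0.6 nM upwards.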

[2] = AP1 Signaling Pathway (AID 357); settings: ME-180 AP-1-bla reporter, EGF-induced, beta-lactamase ratio, 5 h; at 7.69 µM (top of the series) unless noted;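 also: ME-180 reporter cells stimulated with EGF at its EC50 level; % is scaled to controls: 0 for no effect and ±100 for the full control effect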
In short: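 Cells are seeded overnight, exposed to compound titrations and an EC50 level of EGF for 5 hours at 37 °C, then loaded with CCF4 dye for 2.5 hours. Beta-lactamase activity under the AP-1 element is read as a blue/green ratio.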

[3] = NFAT Signaling Pathway (AID 444); settings: Jurkat NFAT-bla M1, carbachol, beta-lactamase ratio, 5 h; at 7.69 µM (top of the series) unless noted;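 also: carbachol stimulus at about its EC50 of 1 µM final; % is scaled to controls: 0 for no effect and ±100 for the full control effect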
In short: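 Jurkat cells carrying an NFAT-driven β-lactamase reporter and co-transfected muscarinic M1 receptor were treated with compound plus carbachol (1 uM final, an EC50 level) for 5 h at 37 °C. CCF4 loading followed for 1 h at RT; 460/530 nm ratio gave %activity.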

[4] = Stat Signaling Pathway (AID 446); settings: ME-180 (cervical carcinoma) SIE beta-lactamase reporter, IL-6 stimulated, 5 h; at 7.69 µM (top of the series) unless noted;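 also: ME-180 cervical cancer cells given 40 pM IL-6 alongside compound; SIE-controlled beta-lactamase reporter measured as 460/530 nm FRET emission ratio; % is scaled to controls: 0 for no effect and ±100 for the full control effect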
In short: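 Normalization used AC90 stimulation (300 pM IL-6) and AC90 inhibition (125 nM pan-JAK inhibitor at 40 pM IL-6). The underlying signal is SIE-driven beta-lactamase in ME-180 cells after 5 h IL-6 exposure with compound.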

[5] = biological target: Glucocorticoid receptor (Homo sapiens) (UniProt P04150); experiment: GR-GFP Redistribution (AID 450;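 active = compounds whose dose series gives a full or clear partial fitted curve of increased nuclear translocation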; also: potency is read from the fitted curve at half-maximal effect); settings: U2OS GR-GFP nuclear translocation, laser cytometry, 2 h
Chain of Glucocorticoid receptor (Homo sapiens) (P04150 whole entry, looked up, the tested form may be a part): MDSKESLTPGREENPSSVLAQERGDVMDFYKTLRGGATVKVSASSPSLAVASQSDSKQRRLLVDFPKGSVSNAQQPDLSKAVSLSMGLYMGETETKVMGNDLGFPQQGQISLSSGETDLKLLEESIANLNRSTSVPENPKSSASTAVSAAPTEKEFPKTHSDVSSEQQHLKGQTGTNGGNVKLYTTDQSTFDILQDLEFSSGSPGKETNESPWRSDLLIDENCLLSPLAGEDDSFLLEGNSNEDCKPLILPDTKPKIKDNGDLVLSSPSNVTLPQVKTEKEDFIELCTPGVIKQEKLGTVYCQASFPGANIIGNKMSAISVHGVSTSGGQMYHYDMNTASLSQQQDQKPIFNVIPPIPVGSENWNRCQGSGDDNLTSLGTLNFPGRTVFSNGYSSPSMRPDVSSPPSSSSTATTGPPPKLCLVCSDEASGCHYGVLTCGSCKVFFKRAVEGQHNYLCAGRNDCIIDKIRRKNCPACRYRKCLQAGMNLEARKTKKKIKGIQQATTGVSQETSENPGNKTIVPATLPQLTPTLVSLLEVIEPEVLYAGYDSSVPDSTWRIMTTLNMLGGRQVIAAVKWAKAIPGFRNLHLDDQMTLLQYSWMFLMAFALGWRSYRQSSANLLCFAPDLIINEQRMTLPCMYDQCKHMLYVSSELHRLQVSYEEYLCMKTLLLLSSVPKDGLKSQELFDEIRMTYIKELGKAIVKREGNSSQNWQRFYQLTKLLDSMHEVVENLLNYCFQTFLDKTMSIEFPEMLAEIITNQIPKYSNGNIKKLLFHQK

[6] = biological target: Glucocorticoid receptor (Homo sapiens) (UniProt P04150); experiment: GR-EFC Redistribution (AID 451; calls by dose curve; also: potency is read from the fitted curve at half-maximal effect); settings: CHO-K1 GR-EFC translocation, beta-gal luminescence, 2 h
In short: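 CHO-K1 cells stably expressing nuclear-localized β-gal enzyme acceptor and GR fused C-terminally to the enzyme donor fragment; ligand-driven nuclear translocation restores β-gal by complementation. Compounds titrated up to 46 uM final, 2 h at 37 °C; luminescence read.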

[7] = biological target: Mitogen-activated protein kinase 10 (Mus musculus) (UniProt Q61831); experiment: JNK3 AlphaScreen Assay (AID 530); settings: JNK3 lysate, c-Jun phosphorylation; series mostly up to 11.4 µM;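 also: kinase came from lysate of stimulated human HepG2 cells; signal reports phosphorylation of biotinylated GST-cJun 1-79 at Ser73 with 10 µM ATP; % is scaled to controls: 0 for no effect and ±100 for the full control effect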
In short: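 Phosphorylation of biotinylated GST-cJun(1-79) at Ser73 is measured by AlphaScreen proximity luminescence. Enzyme is JNK3 in HepG2 lysates activated with interleukin-1beta and tumor necrosis factor alpha; ATP is 10 uM final.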

[8] = biological target: 3',5'-cyclic-AMP phosphodiesterase 4B (Homo sapiens) (UniProt Q07343); experiment: qHTS Assay for Inhibitors of PDE-IV (AID 607; active = well fitted activation curve with a large enough effect in the main read-out, with a control signal flat, not every such curve was filed as active; also: % of control where 0% means no effect); settings: HEK293 ACTOne CNG channel cells, membrane potential fluorescence; series mostly up to 22.9 µM
Chain of 3',5'-cyclic-AMP phosphodiesterase 4B (Homo sapiens) (Q07343 whole entry, looked up): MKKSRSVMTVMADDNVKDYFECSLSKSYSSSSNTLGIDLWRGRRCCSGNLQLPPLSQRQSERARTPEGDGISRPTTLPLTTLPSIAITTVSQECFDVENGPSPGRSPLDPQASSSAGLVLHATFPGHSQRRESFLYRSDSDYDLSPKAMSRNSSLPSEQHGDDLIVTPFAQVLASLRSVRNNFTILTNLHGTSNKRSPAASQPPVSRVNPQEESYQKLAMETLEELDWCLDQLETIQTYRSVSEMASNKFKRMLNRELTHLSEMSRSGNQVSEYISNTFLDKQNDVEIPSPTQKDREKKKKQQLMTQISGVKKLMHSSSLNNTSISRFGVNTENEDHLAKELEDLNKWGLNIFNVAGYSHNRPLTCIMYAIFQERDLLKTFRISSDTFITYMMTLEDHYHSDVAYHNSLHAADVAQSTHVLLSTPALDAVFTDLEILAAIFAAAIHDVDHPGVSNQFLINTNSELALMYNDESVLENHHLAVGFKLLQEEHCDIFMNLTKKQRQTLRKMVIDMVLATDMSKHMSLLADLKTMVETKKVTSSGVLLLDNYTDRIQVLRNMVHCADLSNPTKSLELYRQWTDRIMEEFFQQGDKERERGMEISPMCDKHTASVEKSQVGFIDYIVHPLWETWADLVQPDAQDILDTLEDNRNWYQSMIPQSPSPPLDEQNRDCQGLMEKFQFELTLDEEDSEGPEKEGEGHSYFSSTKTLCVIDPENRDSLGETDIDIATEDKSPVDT
In short: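 HEK293 ACTOne cells with CNG channel (1000/well), endogenous PDE4; membrane potential dye, compounds up to 22.9 uM final. Fluorescence Ex 535/Em 590; RO 20-1724 (100 uM final) as reference.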

O=C(O)C(=O)/C=C(\O)c1ccc(Br)cc1
inactive: Potency [1] > 11.4 µM | activity change, negative = inhibition [2] -0.263% | activity change, negative = inhibition [3] 12.1% | activity, negative = inhibition [4] 11.6% | Potency [5] > 46 µM | Potency [6] > 9.22 µM | Potency [7] | Potency [8]

c1ccc(CCNCc2ccco2)nc1
inactive: Potency [1] > 11.4 µM | activity change, negative = inhibition [2] 3.76% | activity change, negative = inhibition [3] -2.01% | activity, negative = inhibition [4] 1.92% | Potency [5] > 46 µM | Potency [6] > 9.22 µM | Potency [7] | Potency [8]

Ic1ccc2c(c1)N(c1ccccc1)c1cc(Nc3ccc4nc5ccc(I)cc5[n+](-c5ccccc5)c4c3)ccc1N2
active: Potency [1] 7.99 µM
inactive: activity change, negative = inhibition [2] -4% | activity change, negative = inhibition [3] -3.73% | activity, negative = inhibition [4] -4.86% | Potency [5] > 46 µM | Potency [6] > 9.22 µM | Potency [7] | Potency [8]

O=C(O)[C@H](Cc1ccccc1)N1C(=O)c2ccccc2C1=O
inactive: Potency [1] > 11.4 µM | activity change, negative = inhibition [2] -3.82% | activity change, negative = inhibition [3] 16.6% | activity, negative = inhibition [4] -2.52% | Potency [5] > 46 µM | Potency [6] > 9.22 µM | Potency [7] | Potency [8]

CC(=O)O[C@H]1CC[C@]2(C)C(=CC[C@H]3[C@H]4C[C@H]5O[C@]6(CC[C@H](C)CN6)[C@H](C)[C@@H]5[C@]4(C)CC[C@@H]32)C1
inactive: Potency [1] > 11.4 µM | activity change, negative = inhibition [2] 13.4% | activity change, negative = inhibition [3] 0.916% | activity, negative = inhibition [4] 3.85% | Potency [5] > 46 µM | Potency [6] > 9.22 µM | Potency [7] | Potency [8]

CC(C)=CCNc1ncnc2nc[nH]c12
inactive: Potency [1] > 11.4 µM | activity change, negative = inhibition [2] 3.85% | activity change, negative = inhibition [3] 6.81% | activity, negative = inhibition [4] 5.75% | Potency [5] > 46 µM | Potency [6] > 9.22 µM | Potency [7] | Potency [8]

NC(=S)N/N=C\c1c[nH]c2ccccc12
inactive: Potency [1] > 11.4 µM | activity change, negative = inhibition [2] 2.82% | activity change, negative = inhibition [3] -6% | activity, negative = inhibition [4] 13.8% | Potency [5] > 46 µM | Potency [6] > 9.22 µM | Potency [7] | Potency [8]

CC1(C)CC(=O)C(C(c2cccc(O)c2O)C2C(=O)CC(C)(C)CC2=O)C(=O)C1
inactive: Potency [1] > 11.4 µM | activity change, negative = inhibition [2] -0.68% | activity change, negative = inhibition [3] 2.55% | activity, negative = inhibition [4] 1.05% | Potency [5] > 46 µM | Potency [6] > 9.22 µM | Potency [7] | Potency [8]

CC(C)C[C@H](N)C(=O)O
inactive: Potency [1] > 11.4 µM | activity change, negative = inhibition [2] 10.7% | activity change, negative = inhibition [3] 1.77% | activity, negative = inhibition [4] 5.12% | Potency [5] > 46 µM | Potency [6] > 9.22 µM | Potency [7] | Potency [8]

N#C/C(=C\N1CCNC1=S)C(=O)c1ccc2ccccc2c1
inactive: Potency [1] > 11.4 µM | activity change, negative = inhibition [2] -19.2% | activity change, negative = inhibition [3] 5.58% | activity, negative = inhibition [4] -8.82% | Potency [5] > 46 µM | Potency [6] > 9.22 µM | Potency [7] | Potency [8]

Cc1c(-c2nc(N)nc(C3CC3)c2C)nc(N)nc1C1CC1
inactive: Potency [1] > 11.4 µM | activity change, negative = inhibition [2] 2.87% | activity change, negative = inhibition [3] 4.67% | activity, negative = inhibition [4] 5.17% | Potency [5] > 46 µM | Potency [6] > 9.22 µM | Potency [7] | Potency [8]

CO[C@@H]1/C=C\O[C@]2(C)Oc3c(C)c(O)c4c(O)c(c(CN(C)C)c(O)c4c3C2=O)NC(=O)/C(C)=C\C=C[C@@H](C)[C@@H](O)[C@H](C)[C@@H](O)[C@H](C)[C@H](OC(C)=O)[C@@H]1C
inactive: Potency [1] > 11.4 µM | activity change, negative = inhibition [2] -3.25% | activity change, negative = inhibition [3] 17.6% | activity, negative = inhibition [4] -2.18% | Potency [5] > 46 µM | Potency [6] > 9.22 µM | Potency [7] | Potency [8]

O=C(O)/C(Cc1ccnc2ccccc12)=N\O
inactive: Potency [1] > 11.4 µM | activity change, negative = inhibition [2] -9.39% | activity change, negative = inhibition [3] 0.364% | activity, negative = inhibition [4] 4.23% | Potency [5] > 46 µM | Potency [6] > 9.22 µM | Potency [7] | Potency [8]

O=S(=O)(c1ccccc1)N1CN2CN(C1)CN(S(=O)(=O)c1ccccc1)C2
inactive: Potency [1] > 11.4 µM | activity change, negative = inhibition [2] -16.9% | activity change, negative = inhibition [3] -4.88% | activity, negative = inhibition [4] -0.275% | Potency [5] > 46 µM | Potency [6] > 9.22 µM | Potency [7] | Potency [8]

CCC(=O)[C@@H](c1ccccc1)c1ccccn1
inactive: Potency [1] > 11.4 µM | activity change, negative = inhibition [2] 10.3% | activity change, negative = inhibition [3] -5.51% | activity, negative = inhibition [4] 0.735% | Potency [5] > 46 µM | Potency [6] > 9.22 µM | Potency [7] | Potency [8]

O=C(O)CSc1ccc(N=C=S)cc1
inactive: Potency [1] > 11.4 µM | activity change, negative = inhibition [2] 7.13% | activity change, negative = inhibition [3] 27.9% | activity, negative = inhibition [4] 5.22% | Potency [5] > 46 µM | Potency [6] > 9.22 µM | Potency [7] | Potency [8]

C[C@H](OP(=O)(O)O)[C@H](N)C(=O)O
inactive: Potency [1] > 11.4 µM | activity change, negative = inhibition [2] 0.907% | activity change, negative = inhibition [3] 13.7% | activity, negative = inhibition [4] -1.55% | Potency [5] > 46 µM | Potency [6] > 9.22 µM | Potency [7] | Potency [8]

CN(CCC(=O)O)S(=O)(=O)c1ccccc1
inactive: Potency [1] > 11.4 µM | activity change, negative = inhibition [2] -0.615% | activity change, negative = inhibition [3] 15.6% | activity, negative = inhibition [4] 11.1% | Potency [5] > 46 µM | Potency [6] > 9.22 µM | Potency [7] | Potency [8]

Oc1c(Cl)cc(CN(Cc2cc(Cl)c(O)c(Cl)c2)C2CCCCC2)cc1Cl
inactive: Potency [1] > 11.4 µM | activity change, negative = inhibition [2] 4.05% | activity change, negative = inhibition [3] 1.82% | activity, negative = inhibition [4] -25.8% | Potency [5] > 46 µM | Potency [6] > 9.22 µM | Potency [7] | Potency [8]

O=C(Nc1ccc(-c2cn3ccccc3n2)cc1)c1cc(Br)ccc1O
inactive: Potency [1] > 11.4 µM | activity change, negative = inhibition [2] -0.171% | activity change, negative = inhibition [3] 1.22% | activity, negative = inhibition [4] -0.935% | Potency [5] > 46 µM | Potency [6] > 9.22 µM | Potency [7] | Potency [8]

COc1ccc(Oc2ncc3nc(-c4ccccc4)c(=O)n(CCC#N)c3n2)cc1
inactive: Potency [1] > 11.4 µM | activity change, negative = inhibition [2] -26.9% | activity change, negative = inhibition [3] -6.24% | activity, negative = inhibition [4] -6.05% | Potency [5] > 9.22 µM | Potency [6] > 46 µM | Potency [7] | Potency [8]

COc1ncc2nc(C)c(=O)n(C)c2n1
inactive: Potency [1] > 11.4 µM | activity change, negative = inhibition [2] -15% | activity change, negative = inhibition [3] -2.54% | activity, negative = inhibition [4] -2.89% | Potency [5] > 9.22 µM | Potency [6] > 46 µM | Potency [7] | Potency [8]

O=C(O)[C@@H]1CCCN1Cc1ccc2c(c1)OCO2
inactive: Potency [1] > 11.4 µM | activity change, negative = inhibition [2] 2.76% | activity change, negative = inhibition [3] 10.2% | activity, negative = inhibition [4] 0.869% | Potency [5] > 46 µM | Potency [6] > 9.22 µM | Potency [7] | Potency [8]

N[C@@H](CSC1(c2ccc(Cl)cc2)c2ccccc2-c2ccccc21)C(=O)O
inactive: Potency [1] > 11.4 µM | activity change, negative = inhibition [2] -8.46% | activity change, negative = inhibition [3] 10.1% | activity, negative = inhibition [4] -2.38% | Potency [5] > 46 µM | Potency [6] > 9.22 µM | Potency [7] | Potency [8]

Cc1[nH]c(C)c(CN(C)C)c1CN(C)C
inactive: Potency [1] > 11.4 µM | activity change, negative = inhibition [2] -2.51% | activity change, negative = inhibition [3] -26.2% | activity, negative = inhibition [4] 12.9% | Potency [5] > 46 µM | Potency [6] > 9.22 µM | Potency [7] | Potency [8]

NCCOc1ccccn1
inactive: Potency [1] > 11.4 µM | activity change, negative = inhibition [2] 10% | activity change, negative = inhibition [3] 1.74% | activity, negative = inhibition [4] -2.14% | Potency [5] > 46 µM | Potency [6] > 9.22 µM | Potency [7] | Potency [8]

O=C(O)[C@@H]1[C@@H]2O[C@H]([C@@H](Br)[C@H]2Br)[C@H]1C(=O)O
inactive: Potency [1] > 11.4 µM | activity change, negative = inhibition [2] 7.44% | activity change, negative = inhibition [3] 2.42% | activity, negative = inhibition [4] -2.12% | Potency [5] > 46 µM | Potency [6] > 9.22 µM | Potency [7] | Potency [8]
